Hit rate of the full screen: of about 2,200 compounds, about 1,300 (59%) were called active. No rule for the calls is given here. The set was probably picked from earlier hits. These entries were drawn from the full list. Results with a measured potency or affinity are listed apart.
test: human monocytic cell viability reduction – S. typhimurium screen hits, cytotoxicity control for Salmonella PhoP regulon inhibitors, dose response (AID 2253); conditions: THP-1 viability, CellTiter-Glo luminescence, 72 h; series mostly up to 50 µM

SMILES	outcome
CCOCCCNC(=S)Nc1cc(C)cc(C)c1	inactive
COCCSc1ccccc1C(=O)NCC1CCCO1 (centres undefined)	inactive
COc1cccc(-c2nc(-c3ccc(Br)o3)no2)c1	inactive
COCCNC(=S)N(Cc1cccnc1)Cc1ccc(OC)c(OC)c1	inactive
CCOC(=O)C1=C(C)NC(=O)NC1c1ccsc1 (centres undefined)	inactive
CC1=C(C(=O)Nc2cccnc2)C(c2ccccn2)n2nnnc2N1 (centres undefined)	inactive
CN1C(=O)CC(P(=O)(c2ccccc2)c2ccccc2)N(C)C1=O (centres undefined)	inactive
Cc1cn([C@H]2C[C@H](N=[N+]=[N-])[C@@H](CO)O2)c(=O)[nH]c1=O	inactive
COc1nsnc1NS(=O)(=O)c1ccc(NC(=S)NC(=O)c2ccncc2)cc1	inactive
C#CC(C)(CC)NC(=O)c1cc(OC)c(OC)c(OC)c1 (centres undefined)	inactive
CCn1nnc(-c2ccccc2NS(=O)(=O)c2ccc(S(=O)(=O)N3CCCCCC3)cc2)n1	inactive
Cc1nc(CC(=O)c2ccc(O)cc2O)cs1	inactive
OCCNc1ccc(Cl)cc1	inactive
CC(=O)Nc1nc(-c2ccc(Cl)cc2)nc(C)c1C(C)=O	inactive
C#CCOc1c(Cl)cc(/C=N/O)cc1OC	inactive
CC(C(=O)NC1C=CS(=O)(=O)C1)N1C(=O)/C(=C/c2ccc(Cl)cc2)SC1=S (centres undefined)	inactive
COc1cc(C)c(Cc2cnc(N)nc2N)cc1OC	inactive
CCn1cc(C(=O)O)c(=O)c2cc(Br)ccc21	inactive
COc1ccc(NC(=O)CSc2nccn2-c2ccccc2)cc1	inactive
Cc1ccc(OCc2nnc(SCC(=O)Nc3ccc4c(c3)OCO4)n2C)cc1	inactive
Cc1cc(C)c(C#N)c(SCC(O)CS(=O)(=O)Cc2ccccc2)n1 (centres undefined)	inactive
CCn1c(Cc2c(C)[nH]c3ccccc23)n[nH]c1=S	inactive
O=C1CSc2ccccc2N1Cc1ccc(F)cc1	inactive
COc1cc(C2SCC(=O)N2c2nnc(C34CC5CC(CC(C5)C3)C4)s2)cc(OC)c1OC (centres undefined)	inactive
C/C(=C\c1ccco1)C1Nc2cccc3cccc(c23)N1	inactive

SMILES	outcome
CN1CCN(C(c2cccc(C(F)(F)F)c2)c2nnnn2C(C)(C)C)CC1 (centres undefined)	inactive
O=C(O)c1cc(O)c2c(c1)[C@@H]([C@H]1c3cc(C(=O)O)cc(O)c3C(=O)c3c(O[C@@H]4O[C@H](CO)[C@@H](O)[C@H](O)[C@H]4O)cccc31)c1cccc(OC3O[C@H](CO)[C@@H](O)[C@H](O)[C@H]3O)c1C2=O (some centres undefined)	inactive
CN1CCN(c2c(F)cc3c(=O)c(C(=O)O)cn4c3c2OCN4C)CC1	inactive
COc1ccc(-n2c(=O)c3ccccc3n(CC(=O)Nc3cc(C)on3)c2=O)cc1OC	inactive
CCn1cc(C(=O)O)c(=O)c2cc(F)c(N3CCN(C(=S)NC(=O)c4ccc(F)c(F)c4)CC3)cc21	inactive
COc1ccccc1CC1(C)NC(=O)N(CC(=O)N2CC(C)OC(C)C2)C1=O (centres undefined)	inactive
CCn1nc(C(=O)O)c(=O)c2cc3c(cc21)OCO3	inactive
Cc1snc(S(=O)(=O)/C(C#N)=N\Nc2ccccc2)c1C#N	inactive
COc1ccc(N2C(=O)[C@@H]3[C@H](C2=O)[C@H]2c4ccccc4C=CN2[C@@H]3C(=O)Nc2ccccc2)cc1	inactive
O=C(c1ccccc1)N1CCSC1=S	inactive
CC(C)NC(=O)/C(=N\O)c1ccccc1	inactive
CC(CN1CCOCC1)C(=O)c1ccccc1 (centres undefined)	inactive
CCC(CC)C(=O)Nc1cccc(C(=O)N2CCCC2)c1	inactive
Cc1cc(C(C)c2ccccc2)c(O)c(CN2CCOCC2)c1C (centres undefined)	inactive
CCCCCOc1ccc(NC(=O)C(=O)NCCC2=CCCCC2)cc1	inactive
O=C(CSc1nncs1)Nc1ccc2c(c1)OCCO2	inactive
CC(O)CNc1cc(N)c([N+](=O)[O-])cc1[N+](=O)[O-] (centres undefined)	inactive
CCNC(=O)COC(=O)CCC(=O)c1cccs1	inactive
COCCNS(=O)(=O)c1cccn1-c1ncc(C(F)(F)F)cc1Cl	inactive
Cc1cc(C)cc(-n2nc(C)cc2N)c1	inactive
Cc1cccc(NC(=O)CCC(=O)OCc2ccc(Br)cc2)c1	inactive
CCOC(=O)CN1C(=O)C(C)(C)Oc2ccc(C(=O)Nc3ccccc3OC)cc21	inactive
O=C(O)C1CCC(N2C(=O)C3CCCCC3C2=O)CC1 (centres undefined)	inactive
COC(=O)c1ccc(CSc2nnnn2-c2ccccc2)o1	inactive
Cc1ccccc1-n1nc(-c2ccc(N)cc2)cc1N	inactive

SMILES	outcome
Cc1cc(CNC(=O)Nc2ccc3c(c2)OCO3)nn1C	inactive
O=C(NCc1ccccn1)Nc1cccc(Cl)c1	inactive
CC(=O)c1cccc(NC(=O)Nc2cc3sccc3n2C)c1	inactive
CC(=O)c1cccc(NC(=O)Nc2cccs2)c1	inactive
O=C(CSCc1ccccc1)Nc1ccc2c(c1)OCO2	inactive
CN(C)C(CNC(=O)Nc1cccc(Cl)c1)c1cccnc1 (centres undefined)	inactive
Cc1ccccc1CS(=O)(=O)c1snnc1C	inactive
CCOC(=O)c1cnc2ccccc2c1Nc1ccc2c(c1)OCCO2	inactive
CCOC(=O)c1cnc2ccc(OC)cc2c1Nc1ccc2c(c1)OCCO2	inactive
Cc1cc(Nc2ccccc2F)n2ncnc2n1	inactive
N/C(=N\OC(=O)Nc1ccc(Cl)cc1)c1ncc(C(F)(F)F)cc1Cl	inactive
Cc1nn(-c2ncc(C(F)(F)F)cc2Cl)c(=O)n1-c1cccc(Cl)c1	inactive
CCCCNC(=O)OC1CCS(=O)(=O)C1 (centres undefined)	inactive
Cc1ccc2nc(-c3ccc(Br)o3)oc(=O)c2c1	inactive
COC(=O)C1=C(C)N(C)C(=O)/C1=C\c1ccco1	inactive
C=CC1=C(C(=O)O)N2C(=O)[C@@H](NC(=O)/C(=N\O)c3csc(N)n3)[C@H]2SC1 (stereo in doubt)	inactive
O=C1CC(SCc2nc3ccccc3[nH]2)C(=O)N1c1ccc(Cl)cc1 (centres undefined)	inactive
O=C(NC1CCCCC1)C(c1ccncc1)N(CC1CCCO1)C(=O)C(F)(F)F (centres undefined)	inactive
O=C(Nc1ccc(Cl)cc1)N1CC=CCC1	inactive
Cn1cccc1CC(=O)NNC(=S)Nc1ccc(Cl)cc1	inactive
CCC(CC)c1nnc(NC(=O)Oc2ccccc2)s1	inactive
CCN(CC(=O)N1CCN(Cc2ccccc2)CC1)S(=O)(=O)c1ccc(F)cc1	inactive
S=C(Nc1ccc2snnc2c1)N1CCN(c2ccccn2)CC1	inactive
Cc1ccccc1NC(=O)Nc1cccs1	inactive

— PubChem BioAssay AID2253 (Southern Research Specialized Biocontainment Screening …, 2010)
